One assay deals with SLC26A5. Kind of assay: pooled miR-30 sensor sort-seq; sequence = guide strand. Conditions: shRNA.
As to TATACAAGTCGCTATTTGCATA, the sensor-assay potency score (higher = more potent) is -1.73. The same measure, in the same setting: to TAGTCTTTCCTGGAGGACCGGA belongs -0.913; to TTTCGTTTTAATGCATTGCTAT, -0.563. Sequence TTTCCAAGGACTTTGTAGCTTG came in with a sensor-assay potency score (higher = more potent) of -0.312.

As for TTGCATAGTAAATTGGTGCATT, the sensor-assay potency score (higher = more potent) is -0.361.

In the case of TAACATTCTGCAACACAGCAAC, the sensor-assay potency score (higher = more potent) is -0.753.

TATCATCTGGTACTAATCGAAC came in with a sensor-assay potency score (higher = more potent) of -1.32. Sequence TTGTCCTTTGTGTGTAGTCTTT displayed a sensor-assay potency score (higher = more potent) of -0.811. On the same count and under the same terms, the value for TTAATGAGGCCAAACAACCTGC was -0.462; that for TTGTGTGTAGTCTTTCCTGGAG was -0.0771; that for TTCTGCAACACAGCAACTGTAC was -0.438. On to TAAATCTTTGCATTTCCTCAGG, for which the sensor-assay potency score (higher = more potent) was -0.693.

In a further assay the target is SLC26A8. The assay is described as above. To be noted: shRNA.
With TGAATTGTCATTCTTGTCTGTT, the sensor-assay potency score (higher = more potent) was -0.0701.

Sequence AATCGATACATACACATCCATT registered a sensor-assay potency score (higher = more potent) of -1.59. On the same count and under the same terms, the value for TAATCGATACATACACATCCAT was -0.25; that for TTTTATATCTTGAATTGTCATT was -1.25; that for TTTATTTTCAAATCGCTCTGTG was 0.487.

For the sequence TTGATTTTTCTGAGACACGGAC, the sensor-assay potency score (higher = more potent) was -0.723.

For TTTACAAATGTAATTGAGCTGC, the sensor-assay potency score (higher = more potent) was -0.345. Still for that read-out and setting: to TAGTCCTAGCAATAGCACCAGT belongs -1.08.

Consider TTAGGTAGTAAACATTTACAAA, for which the sensor-assay potency score (higher = more potent) is -1.21. On the same count and under the same terms, the value for TTGAATTGTCATTCTTGTCTGT was 0.809. Same read-out and setting: the value for TTATCCTGGATAATAGTCCTAG was -0.541; that for TTGAGCTTCATCTCTTTGGAGA was -0.991.

The next assay concerns the target SLC27A5. The description is as above. Conditions: shRNA.
Sequence TATGTGTCCGGTCCTCTGGTTG returned a sensor-assay potency score (higher = more potent) of -1.24. Still for that read-out and setting: the value for TTCATCAGTTTGAACGTGCTGG was 0.535.

TAAACCACATCATCAGCTGTGG returned a sensor-assay potency score (higher = more potent) of -0.167. On to TTGTCCAGTACAAACAGAGGGT, for which the sensor-assay potency score (higher = more potent) is -0.338. Same read-out and setting: to TATTCTGCCACTGCTACAGGGC belongs -0.565; to TTGTAGTAAACGTCGCCCGATT, -1.15. As to TACAGGATCACTGTCACGCCAT, the sensor-assay potency score (higher = more potent) was -0.0663.

Take TAGTCCATTGCCCATTGCCAGG: the sensor-assay potency score (higher = more potent) is -1.83.

The sequence TGTTGTAGTAAACGTCGCCCGA yielded a sensor-assay potency score (higher = more potent) of -0.779. The same measure, in the same setting: the value for TTGACTAAGCCCATGTTGCCTT was -0.405. The same measure, in the same setting: to TAGTTGACTAAGCCCATGTTGC belongs -0.878; to TTGCAAGAAGTCCACCTGCGAC, -1.49.

The target in a further assay is SLC28A2. The assay is described as above. To be noted: shRNA.
TTTGTTCTTGTATTGAGACAGT registered a sensor-assay potency score (higher = more potent) of -0.497.

On to TTGGTGAAACTTGTGTTTGGGA, for which the sensor-assay potency score (higher = more potent) is -0.24.

With TTCTTTTTCCATGAGCTCCAGC, the sensor-assay potency score (higher = more potent) was -0.532.

Consider TTGGACAGTCTGTCCACTCTAC, for which the sensor-assay potency score (higher = more potent) turned out to be 0.142.

The values above are taken from the OligoGym collection.
Note: reference of the scale not given here.
